Screens deposited in PubChem BioAssay by The Scripps Research Institute Molecular Screening Center.
PME-1 inh – blocks human protein phosphatase methylesterase 1; Q9Y570; hit rate 0.53% among 320,000; recombinant PME-1, FP-Rh probe fluorescence polarization; inhibition, % at 5.9 µM; AID 2130;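 active = inhibition above the campaign mean of all compounds plus 3 SD, cut at about 26% in these data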;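 note: competitive labeling of PME-1 active site by serine hydrolase directed probe; inhibitors block probe labeling so polarization falls and inhibition rises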
Target sequence (Q9Y570 whole entry, looked up): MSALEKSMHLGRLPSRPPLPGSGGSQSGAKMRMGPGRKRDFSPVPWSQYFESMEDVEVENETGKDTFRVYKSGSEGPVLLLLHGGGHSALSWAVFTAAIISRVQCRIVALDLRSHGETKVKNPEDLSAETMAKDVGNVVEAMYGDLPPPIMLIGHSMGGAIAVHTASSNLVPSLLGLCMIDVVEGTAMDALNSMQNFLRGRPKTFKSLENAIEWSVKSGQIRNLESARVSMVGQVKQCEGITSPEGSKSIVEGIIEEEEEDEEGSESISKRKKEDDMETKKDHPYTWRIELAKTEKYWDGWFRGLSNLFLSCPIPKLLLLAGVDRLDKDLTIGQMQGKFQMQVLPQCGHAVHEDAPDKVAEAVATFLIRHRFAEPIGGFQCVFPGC
LYPLA1 inh – LYPLA1 (human) inhibition in PME1 counter-screen; recombinant LYPLA1, FP-Rh probe fluorescence polarization; inhibition, % at 5.9 µM; hit rate 0.16% among 320,000;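 active = inhibition above the mean of all tested compounds plus 3 SD, set per campaign, cut at about 14% in these data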;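 note: inhibitors block serine hydrolase probe labeling of LYPLA1 so polarization falls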
PAD4 FP inh – PAD4 (human) enzyme inhibition; AID 485272; inhibition, % at 6.36 µM; recombinant PAD4, RCA probe fluorescence polarization; hit rate 0.41% among 330,000; Q9UM07;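 active = percent inhibition above a cutoff equal to the mean of all tested compounds plus 3 SD, cut at about 15% in these data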
Fam108B inh – Fam108B inhibition, counter-screen for RBBP9 inhibitors | recombinant Fam108B, FP-Rh probe fluorescence polarization | inhibition, % at 9.51 µM | hit rate 0.33% among 300,000 | AID 1947;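 active = inhibition above the screen mean inhibition plus 3 SD, computed separately per campaign, cut at about 18% in these data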;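 note: inhibitors lower polarization as less probe binds the enzyme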
LYPLA2 counter – blocks human lysophospholipase 2, a PME1 counter-screen. O95372. inhibition, % at 5.9 µM. hit rate 0.38% among 320,000. recombinant LYPLA2, FP-Rh probe fluorescence polarization. AID 2177;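 active = inhibition above the screen-wide mean plus 3 SD, limit set per campaign, cut at about 26% in these data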
GSTO1 inh – GSTO1 inhibition, counter-screen for RBBP9 inhibitors. P78417. recombinant GSTO1, activity-based probe fluorescence polarization. inhibition, % at 5.96 µM. hit rate 1.1% among 300,000. AID 1974;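 active = inhibition above the campaign mean inhibition plus 3 SD, cut at about 35% in these data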
Target sequence (P78417 whole entry, looked up): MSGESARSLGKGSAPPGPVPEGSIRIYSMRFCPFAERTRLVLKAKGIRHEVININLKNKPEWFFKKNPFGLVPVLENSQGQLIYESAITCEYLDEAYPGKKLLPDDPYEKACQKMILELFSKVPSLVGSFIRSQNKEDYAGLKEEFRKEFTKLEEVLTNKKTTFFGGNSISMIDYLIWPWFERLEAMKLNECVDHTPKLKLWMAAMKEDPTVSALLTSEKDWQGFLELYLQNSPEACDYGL
A number is an active result; n = inactive; x = not tested or not shown. In the library only some 1.8% were active in any assay of this set; here they are far more common.

SMILES	PME-1 inh	LYPLA1 inh	PAD4 FP inh	Fam108B inh	LYPLA2 counter	GSTO1 inh
Nc1c(C(=O)Nc2nc3ccccc3s2)sc2nc(-c3cccs3)ccc12	34	n	n	n	n	n
Cc1csc(C(C)N(C)C(=O)c2ccc(OC3CCN(Cc4ccccn4)CC3)cc2)n1 (centres undefined)	n	n	n	n	n	n
CC1=CC(=Nc2c(C)n(C)n(-c3ccccc3)c2=O)C=C(C)C1=O	n	n	n	n	n	50
Cc1cc(C(=O)CCl)c(C)n1-c1cccc(S(=O)(=O)N2CCOCC2)c1	n	n	n	n	n	94
O=[N+]([O-])c1cnn(-c2nc(-c3cccs3)cc(C(F)(F)F)n2)c1	n	n	n	n	n	n
CCOc1ccc(NS(=O)(=O)c2ccc3c(c2)oc(=O)n3C)cc1	n	n	n	n	n	36
CC1Sc2ccc(S(=O)(=O)N3CCC(C(=O)N(C)Cc4ccco4)CC3)cc2NC1=O (centres undefined)	n	n	n	n	n	n
CCOC(=O)c1sc(/N=C/c2c(O)ccc3ccccc23)cc1C	n	n	n	n	n	39
O=C(Nc1cccc(S(=O)(=O)C(F)F)c1)c1ccc(S(=O)(=O)N2CCOCC2)cc1	n	n	n	n	n	n
COc1ccc(COCC(O)CN2CCC(CN3C(=O)c4cccc5cccc(c45)C3=O)CC2)cc1OC (centres undefined)	n	n	n	n	n	n
O=C(CNc1ccc(Br)cc1)Nc1cccc(S(=O)(=O)N2CCCC2)c1	n	n	n	x	n	x
O=C(CN1C(=O)S/C(=C\c2ccccc2F)C1=O)Nc1ccccc1O	n	n	n	n	n	n
Cc1ccc(OCC(=O)Nc2oc(-c3ccccc3)c(-c3ccccc3)c2C#N)cc1	n	n	n	n	n	n
COc1cc2c(cc1OC)CN(C(=O)c1ccc3[nH]c(C)c(C)c3c1)CC2	38	n	n	n	n	n
CC(C)[C@H](NC(=O)c1ccccc1)C(=O)OCC(=O)c1ccc(S(=O)(=O)N2CCCCC2)cc1	n	n	n	n	n	37
O=C(O)c1[nH]c2ccccc2c1C(c1c(F)cccc1Cl)c1c(C(=O)O)[nH]c2ccccc12	n	n	n	n	n	41.2
COc1cc2c(C#N)c(N3CCN(c4ccccc4OC)CC3)nc(N)c2c(N)n1	73	n	n	n	n	n
O=C(Nn1cnnc1)c1ccc(F)c(S(=O)(=O)N2CCCCC2)c1	n	n	n	n	n	n
O=C(NC1C(=O)NNC1c1ccc(Cl)cc1)c1ccc(F)cc1 (centres undefined)	n	n	n	n	37	n
O=C(O)CC/C(=C\c1ccc(N2CCCC2)c([N+](=O)[O-])c1)c1nc2ccccc2s1	40	n	n	n	n	n
O=c1[nH]c(C2CCN(S(=O)(=O)c3ccc(C(F)(F)F)cc3)CC2)nc2c1nnn2Cc1ccc(F)cc1	68	n	n	n	n	n
COc1ccc(C(=O)N/C(=C\c2cn(S(=O)(=O)N(C)C)c3ccccc23)C(=O)NCCCN2CCOCC2)cc1	n	n	n	n	n	n
O=c1[nH]c(C2CCCN(S(=O)(=O)c3ccccc3)C2)nc2c1nnn2Cc1ccccc1 (centres undefined)	33	n	n	n	n	n
CCOC(=O)CCc1c(C)nc(SCCCn2c(=O)[nH]c3ccccc32)c(C#N)c1C	26	n	n	n	n	n
COC(=O)N/N=C\c1ccc(OC/C=C/c2ccccc2)c(OC)c1	n	n	n	n	n	n
SMILES	PME-1 inh	LYPLA1 inh	PAD4 FP inh	Fam108B inh	LYPLA2 counter	GSTO1 inh
CCOc1ccc(C(=O)CC(C(=O)O)N2CCCCC2)cc1 (centres undefined)	n	n	n	x	n	x
CCOc1ccc(NC2=C(OC)C(=O)c3ccccc3C2=O)cc1	n	n	n	n	n	40
Oc1ccc(Cl)cc1N=Nc1ccccc1	n	n	n	n	n	n
O=C(O)c1ccc(N/N=C/c2cn(Cc3ccccc3F)c3ccccc23)cc1	29	n	n	n	n	n
COc1ccc(C2Nc3cccc4cccc(c34)N2)cc1	n	n	n	n	n	35
c1ccc2sc(Sc3ncnc4sccc34)nc2c1	n	n	n	n	n	n
O=C(Cc1ccc(Br)cc1)NC1CCCc2ccccc21 (centres undefined)	n	n	n	n	n	n
COc1ccccc1NC(=O)c1sc2nc(-c3ccco3)ccc2c1N	70	n	n	n	n	n
COCC(=O)N(Cc1nc2ccccc2c(=O)[nH]1)Cc1cccs1	n	n	n	n	n	n
C=CCn1c(SCC(=O)c2ccc(Br)cc2)nnc1C(CC(C)C)NC(=O)c1cccs1 (centres undefined)	n	n	n	n	n	36
CC(C)CC(=O)O/N=C1\C(=O)N(Cc2ccc(Cl)cc2)c2ccc([N+](=O)[O-])cc21	35	n	n	43	43	40
c1ccc(C2Nc3cccc4cccc(c34)N2)cc1	n	n	n	n	n	36
O=C(O)C(C(=O)Oc1ccccc1)C(C(=O)O)C(=O)Oc1ccccc1 (centres undefined)	n	n	n	x	n	x
CNc1ccc(Br)cc(C(=O)/C=C/c2cccc(OC)c2)c1=O	n	n	n	n	n	36
CCOc1ccccc1C(=O)Nc1ccc2nc(N3CCN(c4ncccn4)CC3)cc(C)c2c1	n	n	n	n	n	n
Clc1ccc(-c2ccc(C=Nc3ccc(N4CCOCC4)cc3)o2)c(Cl)c1	n	n	n	n	n	n
COC(=O)Cn1c(=NC(=O)c2ccc(S(=O)(=O)N3CCOCC3)cc2)sc2cc(S(N)(=O)=O)ccc21	n	n	n	n	n	n
CNC(=S)N/N=C/c1cc(Br)cc(Br)c1O	n	n	n	n	n	n
Cc1oc2cc(O)ccc2c(=O)c1Oc1ccc2ccccc2c1	n	n	n	n	n	37
COc1cccc(NC(=O)C2CCN(S(=O)(=O)c3ccc4c(c3)CC(C)N4C(C)=O)CC2)c1 (centres undefined)	n	n	n	n	n	n
COc1cc(/C=C2\CCC/C(=C\c3ccc(O)c(OC)c3)C2=O)ccc1O	26	n	n	n	n	n
O=c1cc(N2CCCCC2)c(-c2ccccc2)nn1Cc1c(Cl)cccc1Cl	29.8	n	n	n	n	n
CCOc1ccc(NC(C(=O)Nc2cccc(C(C)=O)c2)c2ccccc2)cc1 (centres undefined)	32	n	n	n	n	n
CCN(CCn1cccn1)C(=O)CCc1nnc(CCc2ccccc2OC)o1	n	n	n	n	n	n
Cc1ccc(NC(=O)c2ccc3c(=O)n4c(nc3c2)CCCCC4)nc1	n	n	n	n	n	n
C=CCN(CC=C)C(=S)Nc1ccc2nsnc2c1	n	n	n	n	n	42
Cc1ccc2nsnc2c1NS(=O)(=O)c1c(C)ccc2nsnc12	31	n	n	n	n	n
CN(CC(=O)Nc1ccccc1Cl)C(=O)c1ccc(N2CCCCCC2)c([N+](=O)[O-])c1	n	n	n	x	n	x
S=C(NCCNC(=S)Nc1ccccc1)Nc1ccccc1	32.8	n	n	n	n	n
Cc1nc(C(=O)NC2CCOCC2)sc1C1(C)CC(c2ccccc2)=NO1 (centres undefined)	n	n	n	n	n	n
